Screening data: PubChem BioAssay, National Center for Advancing Translational Sciences (NCATS)
Hits are enriched below; roughly 1.9% of the tested compounds scored in any of these assays.
USP2a block = USP2a (human) protease inhibition; O75604; USP2 core, Ub-CHOP2 coupled fluorogenic reporter, 485/531; Potency, µM (highest dose often 38.3 µM), without a hit: top-dose activity change, negative = inhibition, actives largely listed as inhibitors; 0.01% of 330,000 active; AID 463254;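 also: potency is read from the fitted curve at half-maximal effect; plate controls were DMSO wells for no effect and full inhibition by NEM control for full effect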
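USP2 core (10nM final) preincubated 30min RT with compound in 20mM Tris-HCl pH 8.0, 2mM CaCl2, 2mM beta-mercaptoethanol, 0.05% CHAPS; 25nM Ub-CHOP2 plus 25nM reporter substrate added, fluorescence (Ex485/Em531) read after 60min.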
PKM2 activator = PKM2 (human) enzyme activation. P14618. purified PKM2, Kinase-Glo ATP luminescence, activation; response scale: 0% is enzyme alone, no compound. Potency, µM (top dose mostly 57.5 µM), for the others: top-dose activation, hits mostly activators. 0.34% of 260,000 active; also: potency is read from the fitted curve at half-maximal effect; % is scaled to controls: 0 for no effect and ±100 for the full control effect; nearly all actives have a fitted effect of over 55% in size
Target sequence (P14618 whole entry, looked up): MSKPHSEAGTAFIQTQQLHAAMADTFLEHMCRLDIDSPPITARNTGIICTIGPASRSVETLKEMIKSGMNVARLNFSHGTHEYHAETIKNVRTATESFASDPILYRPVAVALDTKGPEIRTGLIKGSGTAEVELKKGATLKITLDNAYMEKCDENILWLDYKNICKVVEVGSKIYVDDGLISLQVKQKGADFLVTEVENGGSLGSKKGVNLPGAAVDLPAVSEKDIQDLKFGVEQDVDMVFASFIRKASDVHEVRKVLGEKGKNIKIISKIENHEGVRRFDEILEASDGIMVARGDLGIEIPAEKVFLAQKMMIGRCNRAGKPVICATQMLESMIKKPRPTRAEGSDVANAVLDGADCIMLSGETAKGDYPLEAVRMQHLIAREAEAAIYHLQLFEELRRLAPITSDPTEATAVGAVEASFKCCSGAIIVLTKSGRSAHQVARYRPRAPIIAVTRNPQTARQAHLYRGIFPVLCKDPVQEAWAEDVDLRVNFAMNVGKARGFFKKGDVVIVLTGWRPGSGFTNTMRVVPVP
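Purified hPK-M2 (>95% pure) converted ADP (0.1 mM final) to ATP with 0.5 mM PEP in 50 mM imidazole pH7.2, KCl, MgCl2, Tween 20, BSA; 1 h at room temperature. ATP detected by Kinase-Glo luminescence.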
IL2 activator = IL-2 activation | activation, % (series mostly up to about 46 µM) | AID 652025 | IL-2 activation reporter assay, cell-based qHTS; stimulated with anti-CD3/CD4/CD28 beads; in transgenic mouse T cells | 0.065% of 360,000 active; in the data active = activation above about 50%; inconclusive = mostly about 30% to 49%; also: 0% is about no effect
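Using fluorescent plate cytometry, EGFP and DsRed are detected in transgenic mouse T cells stimulated 18 h at 37 degrees C with antibody-coated beads after 60 min compound pretreatment.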
ClpP mod = qHTS Assay for Activators of ClpP. ATP-dependent Clp protease proteolytic subunit (Bacillus subtilis (strain 168)), P80244. purified B. subtilis ClpP, FRET peptide cleavage, 20 min. Potency, µM (highest dose often 57.5 µM), for inactives: at the top dose activity change, negative = active. 1.9% of 340,000 active. AID 651965, 2013; active = well fitted falling curve with a large enough effect; inconclusive = small, poorly fitted or top-dose-only effect; inactive = no such curve, though single readings can be large or run the other way; also: potency is read from the fitted curve at half-maximal effect; the source files actives as falling curves though it sought activators and does not explain the sign; nearly all actives have a fitted effect of over 65% in size
Target sequence (P80244 whole entry, looked up): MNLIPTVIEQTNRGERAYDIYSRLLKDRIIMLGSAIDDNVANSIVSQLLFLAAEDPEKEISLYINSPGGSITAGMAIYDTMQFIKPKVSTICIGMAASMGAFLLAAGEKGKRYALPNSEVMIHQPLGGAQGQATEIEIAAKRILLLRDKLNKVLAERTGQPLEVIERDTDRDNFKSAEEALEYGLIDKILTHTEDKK
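Purified B. subtilis ClpP, 10 microg/mL final in Tris/HCl pH8 with KCl, BSA, glycerol and Tween-20, cleaved an Abz/nitrotyrosine-quenched decapeptide. Fluorescence (ex 320, em 430) was read at 0 and 20 min at room temperature. Delta was normalized to 5.8 microM ADEP and DMSO/no-enzyme controls.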
Pin1 inhibitor = inhibitors of human Pin1; 0.009% of 390,000 active; Potency, µM (top dose mostly 115 µM), for the others: at the highest dose activity, negative = inhibition, actives largely listed as inhibitors; AID 504891; Pin1 FP peptide displacement, HiFluor488, 10 min; Q13526; active = well fitted inhibition curve with a large enough effect in the polarisation, with a control signal flat, not every such curve was filed as active; inconclusive = small, poorly fitted or top-dose-only effect, or effect the other way, or a change in a side signal; inactive = no such curve, though single readings can be large or run the other way; the % refers to the polarisation; also: potency is read from the fitted curve at half-maximal effect; % is scaled to controls: 0 for no effect and ±100 for the full control effect
a7 integrin act = activates integrin-mediated alleviation for muscular dystrophy; AID 624291; 0.064% of 350,000 active; alpha7betagal myoblasts, beta-gal FDG fluorescence, 48 h; Potency, µM (series often up to 38.3 µM), for inactives: at the highest dose activation, most hits filed as activators;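 also: potency is read from the fitted curve at half-maximal effect; 100% = response of the positive control SU9516; nearly all actives have a fitted effect of over 60% in size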
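Alpha7betagal+/- myoblasts (passage 13) were plated 16-24 hr, then exposed to compounds (1:260 dilution of DMSO stock) for 48 hours at 37C. After MPER lysis, β-galactosidase reporter activity was read as FDG fluorescence (ex 480/em 540) after 30 minutes.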
Active calls of the source: *; ? = inconclusive; / = not tested or not shown; [ ] = remark or other dose. Unless noted, calls follow the shape of the dose curve; as a rule, active = well fitted curve in the direction sought with a large enough effect; inconclusive = small, poorly fitted or top-dose-only effect, or another doubt; inactive = no such curve, though single readings can be large; an effect the other way counts as inactive or inconclusive.

SMILES	USP2a block	PKM2 activator	IL2 activator	ClpP mod	Pin1 inhibitor	a7 integrin act
CSc1ccc2nnc(-c3ccc(C)cc3)n2n1	/	/	/	-17%	-1%	/
Cc1nn(S(=O)(=O)c2cccs2)c(C)c1Sc1ccccc1	0%	16µM*	/	/	/	/
O=C(Nc1nnc(CCc2ccccc2)s1)C1CCN(C(=O)c2ccco2)CC1	/	/	/	1%	-5%	/
COC(=O)c1cc2ccsc2n1CC(=O)N1CCCc2ccccc21	-8%	0%	-1	-1%	-5%	3%
O=c1[nH]cnc2nc(-c3ccccc3)c(-c3ccccc3)nc12	0%	-13%	-1	28µM*	-9%	-12%
Cc1ccc(S(=O)(=O)N(C)c2cccc3cccnc23)cc1	/	/	/	/	1%	/
CC(C(=O)Nc1ccc(C#N)cc1)N(C)CC(=O)Nc1cccc(F)c1 (stereo unspecified)	0%	2%	1	-2%	0%	4µM*
Cc1cc(C)cc(S(=O)(=O)N2CCN(c3nc(-c4cccs4)nc4ccccc34)CC2)c1	/	/	/	4%	1%	/
COC(=O)c1cc2c(ccn2-c2ccc(F)cc2)n1C(C)C	3%	2%	0	?	1%	-26%
C/C=C(\NNC(C)=O)c1ccc(O)cc1	/	/	/	2%	/	/
COC(=O)N1[C@H](C)C=C[C@]1(Cc1ccccc1)C(=O)NCc1ccc(N(C)C)cc1	/	-1%	/	/	/	/
COc1ccc(C2CC(c3ccccc3)Oc3cc(OC)c(OC)c(OC)c32)cc1 (stereo unspecified)	/	/	/	/	1%	/
CCOC(=O)CCCNC(=O)c1cncc(O)c1	2%	-1%	1	32µM*	-6%	9%
CCOc1ccccc1CN1CCc2nc(N3CCN(c4ccccc4F)CC3)ncc2C1	/	/	/	?	13%	/
Cc1ccc(-c2cc(-c3ccc4c(c3)OCO4)c(C#N)c(N)n2)o1	-2%	10µM*	3	35µM*	42%	-8%
CCOC(=O)CSc1nnc2c(n1)C1(C)CCC2C1(C)C (stereo unspecified)	3%	0%	-2	0%	-5%	7%
O=C(Nc1nc2n(n1)C(c1ccccc1)C=C(c1ccccc1)N2)c1ccccc1 (stereo unspecified)	/	/	/	4%	50%	/
CC(=O)N1CCc2cc(Br)cc(S(=O)(=O)CCC(=O)N3CCN(c4ccc(F)cc4)CC3)c21	/	/	/	-2%	-3%	/
Cc1oc2c(CN3CCCC3)c(O)ccc2c(=O)c1-c1ccc(Br)cc1	1%	-3%	-1	14µM*	1%	?
CC(Oc1ccc(C(C)(C)C)cc1)c1ccnc2nc(/N=C/N(C)C)nn12 (stereo unspecified)	-4%	-1%	-2	28µM*	-10%	-28%
Nc1cc(C(=O)OCC(=O)NNC(=O)c2ccccc2)ccc1Cl	0%	/	1	?	3%	25%
O=C(O)/C(=C\c1ccc(Cl)c([N+](=O)[O-])c1)c1ccc(S(=O)(=O)N2CCCCC2)s1	-13%	-1%	-5	28µM*	-10%	0%
O=C(NCC(=O)N1CCN(S(=O)(=O)c2ccccc2F)CC1)c1ccc2c(c1)OCO2	5%	/	-1	/	-1%	0%
CC(CC(=O)Nc1cccc(Cl)c1)c1ccccc1 (stereo unspecified)	0%	-1%	1	14µM*	?	6%
CCCNC(=O)CSc1nc(-c2ccc(OC)cc2)cc(C(F)(F)F)n1	/	/	/	3.2µM*	2%	/
SMILES	USP2a block	PKM2 activator	IL2 activator	ClpP mod	Pin1 inhibitor	a7 integrin act
COc1cc2c(cc1OC)-c1cc(N3CCCc4ccccc43)nc(=O)n1CC2	3%	0%	1	-4%	4%	-20%
O=c1[nH]c(NNC(=S)NCc2ccccc2)nc2c1C1(CCCCC1)Cc1ccccc1-2	-2%	-5%	1	16µM*	37%	17%
CCOc1cc2[nH]c(=O)n(CCCC(=O)NCc3ccco3)c(=O)c2cc1OCC	4%	1%	1	25µM*	-1%	-8%
COCn1c(-c2ccc(OC)c(OC)c2)nc2ccccc21	2%	-14%	-2	28µM*	-1%	8%
COc1ccc(CCNc2ncnc3c2c(-c2ccccc2)cn3-c2ccc(F)cc2)cc1OC	/	/	/	?	9%	/
CC(Nc1nc(N2CCCCC2)nc2ccccc12)c1ccccc1 (stereo unspecified)	-1%	-3%	-1	28µM*	-2%	-70%
Clc1ccc2[nH]c3c(c2c1)CCc1cn[nH]c1-3	0%	-2%	0	28µM*	3%	-21%
COc1ccc(C2=Nn3c(nnc3-c3cccc(OC)c3OC)SC2)cc1OC	/	/	/	/	-9%	/
CCC(C)Nc1c2c(nc3c(-c4ccccc4)c(C)nn13)CCC2 (stereo unspecified)	-1%	-5%	0	28µM*	1%	-11%
O=C(Nc1ccccc1)N(Cc1c[nH]c2ccccc12)C1CCCCCC1	/	/	/	-6%	6%	/
C=CCNC(=S)N/N=C/c1ccc(N(CC)Cc2ccccc2)cc1	3%	-1%	0	8.9µM*	7%	-21%
O=C(CN1CCN(S(=O)(=O)c2ccc3c(c2)OCCO3)CC1)Nc1cccc(F)c1	2%	/	-2	/	-3%	7%
O=C(Nc1ccc(-c2nc3ccccc3[nH]2)cc1)c1ccc(N2C(=O)CCC2=O)cc1	2%	-5%	1	22µM*	11%	19%
Nc1nc(NCc2ccc(Cl)cc2Cl)c2[nH]cnc2n1	/	/	/	-3%	7%	/
Cn1c2c(c(=O)n3ncnc13)CCCC2	5%	1%	0	22µM*	-6%	?
O=C(NCC(O)c1ccccc1)c1cccc(S(=O)(=O)N2CCOCC2)c1 (stereo unspecified)	1%	-1%	1	32µM*	-3%	0%
CCOc1ccc(C(=O)Nc2ccc3oc(-c4ccncc4)nc3c2)cc1	/	/	/	-22%	3%	/
